Compound activity: PubChem BioAssay, several laboratories
MCL1-BIM inh: inhibitors of human MCL1 binding to BIM-BH3 peptide. Q07820. GST-MCL1 / FITC-Bim-BH3 fluorescence polarization. inhibition, % at 10.9 µM. actives 0.68% (n = 320,000). AID 2057;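 active means inhibition above the mean inhibition of all tested compounds plus 3 SD, set per campaign, cut at about 40% in these data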;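 further: 0% = DMSO wells and 100% = unlabeled Bim-BH3 peptide control; higher means more loss of mP so more displacement of Bim peptide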
Bcl-xL primary: inhibitors of human Bcl-xL; Q07817; inhibition, % at 10.9 µM; AID 2129; GST-Bcl-xL / FITC-Bim BH3 peptide fluorescence polarization; actives 0.7% (n = 320,000);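 active means inhibition above the mean of all tested compounds plus 3 SD, cutoff set per campaign, cut at about 30% in these data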;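 further: 0% = DMSO wells and 100% = unlabeled Bim-BH3 peptide competitor; inhibitors lower millipolarization by displacing the labeled peptide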
Target sequence (Q07817 whole entry, looked up): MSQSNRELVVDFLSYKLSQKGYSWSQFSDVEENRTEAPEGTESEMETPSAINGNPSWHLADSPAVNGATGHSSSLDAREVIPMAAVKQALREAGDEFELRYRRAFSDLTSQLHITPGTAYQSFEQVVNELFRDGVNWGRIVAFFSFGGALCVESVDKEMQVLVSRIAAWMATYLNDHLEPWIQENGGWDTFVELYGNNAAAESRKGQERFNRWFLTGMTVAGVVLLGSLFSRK
EBV gp42 block: EBV gp42 inhibition | actives 0.42% (n = 220,000) | Q1HVG2 | Fluorescence polarization binding assay, mP read-out | inhibition, % (tested at 21.74 µM); in the data active means inhibition above about 50%
Target sequence (Q1HVG2 whole entry, looked up): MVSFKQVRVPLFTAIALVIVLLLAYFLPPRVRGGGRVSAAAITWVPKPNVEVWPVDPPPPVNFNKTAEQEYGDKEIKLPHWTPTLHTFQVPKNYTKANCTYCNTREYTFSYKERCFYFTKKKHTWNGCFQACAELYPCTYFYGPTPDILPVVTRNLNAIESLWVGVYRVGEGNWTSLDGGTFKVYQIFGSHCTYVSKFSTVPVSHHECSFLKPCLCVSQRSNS
GLD-1 RNA inh: GLD-1-TGE RNA interaction inhibition (C. elegans); Q17339; purified GLD-1 + fluorescein TGE RNA, fluorescence polarization; inhibition, % at 5.96 µM; actives 0.44% (n = 320,000);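 active means percent inhibition above a per-plate cutoff, the plate mean of test compounds plus 3 SD, cut at about 30% in these data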;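 further: 0% = DMSO wells with GLD-1 and probe and 100% = wells lacking GLD-1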
MEX-5 binding: C. elegans MEX-5 TCR-2 RNA binding activity | activity score (negative = inhibition of binding), % at 10 µM | AID 1832 | Q9XUB2 | actives 0.38% (n = 300,000) | MEX-5/FITC-TCR2 RNA binding, fluorescence polarization; active compounds read low;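 active means inhibition past about -25% in most replicates, and total fluorescence under double the plate's negative control median, limit read from the data; inconclusive means replicates evenly split on the limit, or fluorescence at least double controls; inactive means too little inhibition in most replicates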;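 further: 0% = DMSO and -100% = 5 µM competing unlabeled TCR2 RNA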
Bcl-xL conf: counter-screen for MCL1 inhibitors: confirmation of human Bcl-xL inhibitors. shares compounds with MCL1-BIM inh. AID 2166. actives 54% (n = 1,700). GST-Bcl-xL / FITC-Bim BH3 peptide FP binding. inhibition, % at 10.9 µM;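 active means inhibition above a cutoff equal to the mean inhibition of all tested compounds plus 3 SD, cut at about 30% in these data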;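 further: 0% = DMSO wells and 100% = unlabeled Bim BH3 control peptide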
MCL1 BIM confirm: MCL1-BIM-BH3 interaction inhibition, confirmation; shares compounds with MCL1-BIM inh; GST-MCL1 / FITC-Bim-BH3 fluorescence polarization; inhibition, % at 10.9 µM; actives 61% (n = 1,700); AID 2168;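 active means inhibition above the average of all tested compounds plus 3 SD, cut at about 40% in these data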;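 further: 0% = DMSO wells and 100% = unlabeled Bim-BH3 control peptide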
* hit, by the source's call; ? = inconclusive; · = no result given; + = active, no number. The list is not random: actives were taken first. Their share in the collection is about 1.3%.

SMILES	MCL1-BIM inh	Bcl-xL primary	EBV gp42 block	GLD-1 RNA inh	MEX-5 binding	Bcl-xL conf	MCL1 BIM confirm
COc1ccc(Br)cc1C(=O)Nc1ccc(N2CCCC2)cc1	45.9*	9.1	·	9.8	3.4	19.8	18.4
CCCc1nc2ccccc2c(=O)n1CC(=O)c1ccc(F)cc1	-1.6	1.4	·	-3.5	2.2	·	·
CC1(OC(=O)c2ccc(Cl)nc2)C(=O)C=C2C=C(C3CC3)OC=C2C1=O (stereo unspecified)	87.0*	73.7*	·	75.6*	-50.3*	83.2*	121.5*
CC(=O)c1c2c3c(c(Br)ccc3n(C)c1=O)C(=O)c1ccccc1-2	63.8*	67.4*	·	57.3*	-4.3	41.8*	42.7*
CN(C)c1ccc(/C=C/c2cc[n+]([O-])cc2)cc1	108.6*	100.7*	5.0	51.6*	?	88.6*	100.0*
O=C(NC(=S)Nc1cccc2c(O)cccc12)c1ccccc1[N+](=O)[O-]	48.4*	30.9*	·	-1.9	-3.4	27.3	26.6
O=[N+]([O-])c1ccc2[nH]c(O)c(N=NC(=S)Nc3cccnc3)c2c1	42.1*	18.3	59.4*	-1.9	2.6	32.4*	33.4
CC1(C)c2ccccc2N2CC(=O)N(CC(N)=O)C21C (stereo unspecified)	105.8*	96.7*	2.0	84.8*	7.7	75.0*	102.6*
c1ccc(CN(Cc2ccccc2)c2nn[nH]n2)cc1	45.9*	3.7	-4.5	-8.7	-0.8	4.0	7.5
O=C(Nn1cnnc1)c1cc2c(s1)CCCCC2	-5.6	0.8	-18.0	2.7	-2.6	·	·
COc1ccccc1NC(=O)N1CCc2[nH]c3ccc(F)cc3c2C1	49.6*	52.3*	8.4	50.5*	-2.0	14.1	20.4
O=C(Nc1ccc(C(F)(F)F)cc1)c1cc(S(=O)(=O)NCC2COc3ccccc3O2)ccc1F (stereo unspecified)	-0.7	2.1	6.8	7.0	-0.3	·	·
Cc1ccc(NC(=O)c2cc(C)nn2-c2ccccc2)cc1	+	+	4.0	160.8*	0.0	12.5	-0.7
CCCCN(C(=O)c1cccc(-n2cccc2)c1)c1c(N)n(CCC)c(=O)[nH]c1=O	55.2*	2.3	·	4.5	-2.0	11.4	51.1*
COc1ccc(-c2cc(C(=O)OCC(=O)c3c(N)n(C)c(=O)n(C)c3=O)c3ccccc3n2)cc1	3.4	-0.1	-20.7	-0.7	-3.9	·	·
Cn1c(N)c(C(=O)CSc2nnc(C3CC3)n2-c2ccccc2)c(=O)[nH]c1=O	·	·	·	-1.5	·	·	·
CC(=O)c1c2c3c(cccc3n(C)c1=O)C(=O)c1ccccc1-2	96.1*	85.3*	·	67.0*	-11.5	128.8*	151.8*
Nc1ncnc2oc(-c3ccco3)c(-c3ccco3)c12	95.1*	36.2*	44.6	8.2	-18.3	40.0*	93.1*
Cc1ncc(CO)c(/C=N/NC(=O)c2ccc(Br)cc2)c1O	12.0	10.7	-3.1	15.1	-0.4	·	·
O=C(COc1ccc(F)cc1Cl)Nc1ccc(S(=O)(=O)Nc2nccs2)cc1	3.9	8.5	·	2.0	-2.7	·	·
Cc1cc2ncn(/N=C/c3ccc([N+](=O)[O-])s3)c2cc1C	-42.4	-17.7	-37.5	-1.3	-1.1	·	·
COc1ccc(OC)c(N2C(=O)[C@@H]3C(c4ccccc4Cl)=NO[C@@H]3C2=O)c1	52.6*	12.2	0.2	3.0	-4.1	15.6	37.6
Clc1ccc(CN(Cc2ccc(Cl)cc2)c2nn[nH]n2)cc1	4.7	5.5	-8.9	2.0	0.2	·	·
O=C(O)/C(=C\c1ccc(Cl)c([N+](=O)[O-])c1)c1ccc(S(=O)(=O)N2CCCC2)s1	43.2*	11.1	·	-1.1	·	19.1	49.4*
CCOc1ccc(CCNC(=O)CN2CCN(Cc3ccccc3C)C2=O)cc1OCC	-0.7	-2.0	-16.7	-4.7	1.7	·	·
SMILES	MCL1-BIM inh	Bcl-xL primary	EBV gp42 block	GLD-1 RNA inh	MEX-5 binding	Bcl-xL conf	MCL1 BIM confirm
CCOc1cc(/C=C(\C#N)C(=O)Nc2ccccc2[N+](=O)[O-])ccc1OCc1cccc2ccccc12	·	·	-22.8	·	·	·	·
COc1cc(N)c(Cc2nccc3cc(OC)c(OC)cc23)cc1OC	121.0*	114.9*	-2.0	16.8	-1.0	17.6	19.2
Cc1cccc(-n2ccnc2SCC(=O)Nc2nccs2)c1	-3.9	-1.0	5.2	-1.8	1.7	·	·
CCn1c(/C=C/c2cc[n+](C)cc2)nc2ccccc21	74.9*	74.3*	·	20.1	-3.4	65.5*	65.3*
O=C(NCc1ccc(OC(F)(F)F)cc1)c1cccc2c1C(=O)c1ccc(N3CCCC3)cc1S2(=O)=O	·	·	·	6.3	·	·	·
NC1=NC(=O)/C(=C\c2ccco2)S1	83.8*	55.1*	5.5	12.2	-17.5	43.5*	63.8*
CCc1c(C)nc(SCC(=O)Nc2c(C)n(C)n(-c3ccccc3)c2=O)[nH]c1=O	4.2	5.9	-6.1	6.0	-0.8	·	·
O=C(/C=C/c1ccoc1)c1ccccc1O	3.1	4.0	1.0	-5.3	2.8	·	·
CCOc1cc(/C=C2/NC(=O)N(Cc3ccccc3F)C2=O)ccc1O	0.3	3.1	6.0	-4.5	0.7	·	·
Cc1nc2c([nH]1)C1(CCN(Cc3ccccc3)CC1)C(C#N)=C(N)O2	+	163.5*	14.2	93.1*	·	32.1*	46.3*
Nc1nnc(-c2ccco2)s1	7.4	4.5	-21.1	1.4	-1.8	·	·
NC1=NC(=O)/C(=C/c2ccc(-c3ccc(S(N)(=O)=O)cc3)o2)S1	50.0*	23.9	·	5.3	-40.1*	40.7*	39.1
COc1ccc(C2NC(=O)c3ccccc3O2)cc1 (stereo unspecified)	2.7	-1.1	·	-7.0	-0.5	·	·
O=C(NCCc1ccccc1)c1ccc2nc(-c3ccco3)c(-c3ccco3)nc2c1	40.0*	28.9	54.6*	8.2	-0.6	42.5*	75.0*
O=C(COc1cccnc1[N+](=O)[O-])Nc1c(Cl)cccc1Cl	·	·	·	2.6	·	·	·
CN(C)C=Nc1nonc1-c1ccccc1	-5.3	4.7	-3.6	-0.2	1.1	·	·
O=C(NCCN1CCCC1)c1ccc2c(c1)N(Cc1ccccc1)C(=O)c1ccccc1S2(=O)=O	8.3	4.6	·	2.9	-1.2	·	·
CC(=O)NN1C(=O)/C(=C\c2ccc(Br)o2)SC1=S	70.9*	33.4*	-18.9	7.8	-0.9	12.7	18.3
Oc1c(C=NCc2ccccc2)sc2ccccc12	10.1	6.2	0.2	3.3	-1.4	·	·
CC1(OC(=O)c2ccc(Cl)nc2)C(=O)C=C2C=C3CCCN3C=C2C1=O (stereo unspecified)	26.2	12.7	12.9	11.6	·	·	·
O=C(CN1CCSC1=O)N1CCN(S(=O)(=O)c2ccc(Cl)cc2)CC1	4.5	2.5	·	3.2	·	·	·
Cc1ccc(N(CC(=O)NCc2ccco2)C(=O)CCC(=O)Nc2nccs2)cc1C	1.7	3.4	·	-9.0	1.1	·	·
Cc1cccn2c(=O)c3cc(C(=O)NCC4CCCO4)c(=N)n(C4CCCCC4)c3nc12 (stereo unspecified)	6.4	11.1	·	-8.1	9.7	·	·
O=C1C(Cl)=C(NC2CCCCC2)C(=O)N1Cc1ccccc1	-0.9	3.3	-5.7	6.1	1.2	·	·
